Mac1 fbg inh: blocks human CD11b/CD18 adhesion to fibrinogen | P05107+P11215 | K562 CD11b/CD18 adhesion to fibrinogen, ATPlite luminescence; Mn2+ added to activate the integrin | inhibition, % at 10 µM | actives 0.54% (n = 93,000) | AID 1497;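 active means primary inhibition of 50% or more at 10 µM, then 40% or more on retest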
CYP2C9 activ: increases human cytochrome P450 2C9 activity. recombinant CYP2C9, luciferin-H conversion, luminescence; active compounds read high; factor 1 = untreated enzyme, 0 = blocked. activation factor at 5 µM. actives 1.4% (n = 96,000). AID 1024;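 active means activation factor of 2 or more for CYP2C9 at a 5 µM dose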;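 further: 0 = sulfaphenazole-blocked wells and 1 = vehicle-only wells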
CYP2C19 act: activators of human cytochrome P450 2C19 | P33261 | 96,000 tested, under 10 active | recombinant CYP2C19, luciferin-H EGE luminescence; active compounds read high; 0 = fully inhibited enzyme, 1 = untreated enzyme | activation factor at 5 µM;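 active means activation factor of at least 2 at 5 µM in the primary screen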;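 further: 0 = wells with 2.5 mM tranylcypromine and 1 = vehicle-only wells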
Mac1 fbg enh: CD11b/CD18-fibrinogen binding enhancement | P05107+P11215 | K562 CD11b/CD18 adhesion to fibrinogen, ATPlite luminescence | activation, % at 10 µM | actives 0.07% (n = 93,000);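 active means 10 µM primary screen giving 50% or more activity, confirmed by 40% or more on retest at that dose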
CYP2C9 inhib: human CYP2C9 inhibition. P11712. CYP2C9 Supersomes, luciferin-H conversion, luminescence. inhibition, % at 5 µM. actives 20% (n = 96,000). AID 777;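 active means blocking of liver enzyme CYP2C9 beyond about 50% at 5 µM, limit read from the data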
CYP2C19 inh: blocks human cytochrome P450 2C19. P33261. CYP2C19 Supersomes, luciferin-H EGE luminescence, 30 min. inhibition, % at 5 µM. actives 21% (n = 96,000). AID 778;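 active means CYP2C19 inhibition above a set limit at 5 µM in the primary screen, cut at about 50% in these data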;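 further: plate controls were negative control wells for no effect and 2.5 mM tranylcypromine positive control for full effect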
The depositor's hits bear a star; · = no result shown. In the library only some 28% were active in any assay of this set; here they are far more common.

SMILES	Mac1 fbg inh	CYP2C9 activ	CYP2C19 act	Mac1 fbg enh	CYP2C9 inhib	CYP2C19 inh
c1ccc(-c2nnc(SCc3nc4ccccc4[nH]3)n2Cc2ccco2)cc1	1	0.4	0.7	2	59*	29
CCCc1ccc(-c2c(C)sc(N)c2C#N)cc1	7	0.3	0.7	0	68*	31
CCOC(=O)c1sc2nccc(N(C)C)c2c1N=CNOCc1ccccc1	-22	0.3	0.4	13	72*	61*
COc1ccc(OC(=O)c2cnn(-c3ccccc3)c2C)cc1	-2	0.6	0.8	-3	39	20
COc1ccccc1C(=O)Nc1c2c(nn1-c1cccc(C)c1C)CS(=O)C2 (centres undefined)	-25	0.7	0.6	0	26	40
Cc1nnc(SCC(=O)c2cc(C)n(-c3ccc4c(c3)OCO4)c2C)s1	47	0.2	0	2	83*	97*
CSc1nccc(Nc2ccccc2)c1C#N	-2	0.3	0.4	2	69*	59*
O=C1Cn2c(nc3ccccc32)-c2ccccc2N1	-2	1	1	-2	3	-2
CCCCCc1nnc(NC(=O)Cc2cccs2)s1	-7	0.5	0.7	7	49	32
COC(=O)c1cc(NS(=O)(=O)c2ccc(NCc3cccnc3)c([N+](=O)[O-])c2)cc(C(=O)OC)c1	-1	·	·	-3	·	·
CC1CC(C)(C)N(C(=O)CSc2ccc(-c3ccc(F)cc3)nn2)c2ccccc21 (centres undefined)	·	0.4	0.5	·	58*	49
Cn1c(-n2c(CCN3C(=O)c4ccccc4C3=O)nc3ccccc3c2=O)nc2ccccc21	-6	0.1	0.1	-2	92*	87*
Nn1c(SCc2cccc(C(F)(F)F)c2)nnc1-c1ccco1	5	1.6	0.1	-2	-61	94*
Cc1nnsc1SC(C)C(=O)O (centres undefined)	·	1	1	·	-1	-1
O=C(CN1CCCC1)Nc1ccc(-c2nc3cc(NC(=O)CN4CCCC4)ccc3o2)cc1	-1	1	0.9	0	0	14
CCOc1cc(CNCCSc2nnnn2C)cc(Br)c1OCc1ccccc1F	·	0.6	0.2	·	37	84*
O=S(=O)(c1ccc(C2CCCCC2)cc1)N1CCCC1	-6	0.8	1	-5	22	-2
COC(=O)CSc1nnc(CNC(=O)c2ccc(OC)cc2OC)n1C	-6	0.9	1	-1	12	-1
CCc1ccc(C(C)NC(=O)/C(C#N)=C\c2cn[nH]c2-c2ccccc2)cc1 (centres undefined)	28	1	0.9	-3	0	13
CCOc1cc(NC(=O)c2ccco2)c(OCC)cc1NC(=O)CCC(=O)NCc1cccnc1	7	0.6	1.1	4	36	-9
c1ccc(Cn2ncc3c2ncn2c(-c4ccncc4)nnc32)cc1	10	0.6	0.1	2	38	85*
COc1ccc(S(=O)(=O)N2CCC(NC(=O)Nc3ccc(C)cc3)CC2)cc1	·	1	0.8	·	0	15
CC1CC(C)CN(C(=O)CSc2nc(Cc3cccs3)nc3ccccc23)C1 (centres undefined)	24	0.3	0.7	-2	72*	28
O=C(Cn1cnc2ccccc2c1=O)NCC(=O)N1CCN(c2ccccn2)CC1	-8	1.1	1	1	-11	-4
O=S1(=O)CCN(Cc2ccc(Cl)cc2)CC1	5	1.1	0.7	-4	-5	32
SMILES	Mac1 fbg inh	CYP2C9 activ	CYP2C19 act	Mac1 fbg enh	CYP2C9 inhib	CYP2C19 inh
CCN1CNC(=S)N(c2cccc(C)c2C)C1	·	0.9	1.1	·	11	-6
CC(=O)c1cccc(NC(=S)NCCCCc2ccccc2)c1	50	·	·	-4	·	·
CCCc1[nH]nc2c1C(CCC)C(C#N)=C(N)O2 (centres undefined)	-1	0.9	0.4	-4	6	62*
CN1CCN(S(=O)(=O)c2ccc(NC(=O)c3cccs3)cc2)CC1	-3	1.1	1.1	-6	-8	-14
Cc1ccc(C2=CC(c3cccs3)n3nnnc3N2)cc1 (centres undefined)	23	0.2	0	-7	82*	97*
Cc1ccc(CON=C2CCN(c3ncc(C(F)(F)F)cc3Cl)CC2)cc1	·	0.8	0.8	·	21	23
COc1ccc(-c2nc(-c3ccccc3)c(-c3cc([N+](=O)[O-])ccc3C)[nH]2)cc1O	·	0.3	0.2	·	74*	77*
CCn1c(SCC(=O)Nc2cc(C)on2)nnc1-c1ccco1	3	0.7	0.5	2	33	53*
S=c1[nH]nc(-c2ccccc2)n1Cc1ccccc1	1	0.6	0.4	1	42	62*
COc1cc2c(=O)n(-c3ccc(C)cc3)c(=O)n(CC(=O)c3ccc4c(c3)OCO4)c2cc1OC	-54	1	1	3	2	4
COc1cccc(CSc2nnc(C(F)(F)F)n2Cc2ccc(F)cc2)c1	·	0.4	0.6	·	61*	39
Cc1ccccc1-c1nc(S(=O)(=O)c2ccc(Cl)cc2)c(NCCN2CCOCC2)o1	-6	0.6	0.6	-1	36	35
Cc1nc2ccccc2nc1SCC(=O)c1ccccc1	21	·	·	-2	·	·
c1ccc(Cn2nnnc2C(c2ccncc2)N2CCOCC2)cc1 (centres undefined)	-10	0.8	0.6	-4	22	37
CCCCNS(=O)(=O)c1ccc2nc(SCC(=O)c3ccc(C#N)cc3)[nH]c2c1	-3	0.1	0.3	-5	88*	74*
O=Cc1nc(-c2ccccc2Cl)n2ccccc12	-36	2.2*	0.7	2	-120	35
CC1CCN(S(=O)(=O)c2cccc(C(=O)Nc3ccccn3)c2)CC1	-3	0.9	0.9	4	10	6
COc1cccc(OC)c1C(=O)N1CCN(c2c(Cc3ccccc3)c(C)nc3ncnn23)CC1	-1	0.6	1	1	39	2
Nc1ncncc1-c1ccc([N+](=O)[O-])cc1	·	1.1	1	·	-12	-1
O=C(NCCN1CCCC1)C1CC(=O)N(C2CCCCC2)C1 (centres undefined)	16	1	0.8	0	4	24
Cc1ccc(N(C)S(=O)(=O)c2cccc(C(=O)NC3=NCCS3)c2)cc1	7	0.3	0.6	-4	69*	41
COCCOCCn1c(CCCO)nc2ccccc21	5	1.2	1.2	-2	-21	-19
